Hits are enriched below; roughly 1.7% of the tested compounds scored in any of these assays.
HEK293 tox: qHTS of GLP-1 Receptor Inverse Agonists: Cytotox Screen; HEK293 cAMP-luciferase reporter cells, luminescence, 24 h; 0.13% of 410,000 active; Potency, µM (top dose mostly 38.3 µM), for the others: at the highest dose activity change, negative = inhibition, actives largely listed as inhibitors;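 also: loss of luciferase light is scored as toxicity; % is scaled to controls: 0 for no effect and ±100 for the full control effect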
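Compound-treated cells are incubated 24 hr at 37 deg C under 5% CO2 after a 12 hour attachment period, then luciferase detection reagent is added and luminescence is measured following 12 min at room temperature; lowered signal indicates toxicity.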
GLP1R ag: qHTS of GLP-1 Receptor Agonists; Glucagon-like peptide 1 receptor (Homo sapiens), P43220; 0.007% of 380,000 active; HEK293 GLP-1R CRE-luciferase, luminescence, 4-6 h; cells express a hypersensitive GLP-1R form; AID 624172, 2012; Potency, µM (highest dose often 45.6 µM), for inactives: at the highest dose activation, usual class: activators; also: % of control where 0% means no effect
Target sequence (P43220 whole entry, looked up): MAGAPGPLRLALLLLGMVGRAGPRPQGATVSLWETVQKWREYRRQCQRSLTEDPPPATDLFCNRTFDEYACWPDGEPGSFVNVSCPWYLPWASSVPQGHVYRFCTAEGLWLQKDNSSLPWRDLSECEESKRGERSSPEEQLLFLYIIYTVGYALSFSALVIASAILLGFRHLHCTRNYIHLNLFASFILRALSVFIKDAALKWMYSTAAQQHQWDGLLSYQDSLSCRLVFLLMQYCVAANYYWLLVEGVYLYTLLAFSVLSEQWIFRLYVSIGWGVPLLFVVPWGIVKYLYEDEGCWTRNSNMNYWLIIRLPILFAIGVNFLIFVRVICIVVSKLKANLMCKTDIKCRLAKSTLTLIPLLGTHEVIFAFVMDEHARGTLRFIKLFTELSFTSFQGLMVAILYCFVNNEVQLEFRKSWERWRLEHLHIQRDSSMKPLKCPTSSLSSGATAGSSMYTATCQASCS
GLP-1R inv ag: qHTS of GLP-1 Receptor Inverse Agonists (Inhibition Mode). AID 624417, 2012. 1.6% of 410,000 active. Glucagon-like peptide 1 receptor (Homo sapiens), P43220. HEK293 GLP-1R CRE-luciferase, luminescence, 24 h; GLP-1R form is constitutively active. Potency, µM (doses to about 38.3 µM), for inactives: top-dose activity change, negative = inhibition, usual class: inhibitors; also: % is scaled to controls: 0 for no effect and ±100 for the full control effect; nearly all actives have a fitted effect of over 55% in size
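Stable HEK293 clone (constitutively active GLP-1R + cAMP-response luciferase); 200 cells/uL plated, 12 h pre-culture, compound 24 hr, 37 deg C/5% CO2; detection reagent 12 min RT; luminescence.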
The depositor's hits bear a star; ? = inconclusive; . = not tested or not shown. Calls follow the shape of the dose curve; as a rule, active = well fitted curve in the direction sought with a large enough effect; inconclusive = small, poorly fitted or top-dose-only effect, or another doubt; inactive = no such curve, though single readings can be large; an effect the other way counts as inactive or inconclusive. Potency is read from the fitted curve at half-maximal effect.

SMILES	HEK293 tox	GLP1R ag	GLP-1R inv ag
CCOc1ccc2nc(N(CCN(CC)CC)C(=O)c3cccc([N+](=O)[O-])c3)sc2c1	4.4%	1.4%	?
CCOC(=O)C1CCN(CC(O)COC(CC)c2ccccc2)CC1 (stereo not given)	-25.7%	-7.5%	5.3%
NCCCC(N)CC(=O)NC1CNC(=O)C(C2CC(O)N=C(N)N2)NC(=O)/C(=C/NC(N)=O)NC(=O)C(CO)NC(=O)C(CO)NC1=O (stereo not given)	.	-5.3%	.
CCN1CCN(c2cc(C)c3cc(NC(=S)NCCCN4CCc5ccccc5C4)ccc3n2)CC1	?	17.9%	?
COc1ccc(Cl)cc1NC(=O)CN(C)C(=O)c1sc2ccccc2c1Cl	-32.8%	20.8%	5.62µM*
COc1cc2c3c(c1)c(N=NC(N)=S)c(O)n3C(C)(C)C=C2C	0.891µM*	29.1%	?
COCCCNC(=O)c1cccc(S(=O)(=O)N2CC3(C)CC2CC(C)(C)C3)c1 (stereo not given)	-19.4%	-1.9%	-11.6%
Cc1ccc(NS(=O)(=O)c2ccc(NC(=O)N3CCCC3)cc2)cc1C	-3.3%	.	2.3%
COc1ccc(NC(=O)c2cc3c(s2)-c2c(C)cccc2OC3)c(OC)c1	18.1%	.	0.1%
c1ccc(Cn2nnnc2C(c2cccs2)N2CCSCC2)cc1 (stereo not given)	10.5%	-0.2%	-29.0%
CCN(CC)c1ccc(NC(=O)CN(C)Cc2cccs2)cc1	-1.5%	13.9%	11.2µM*
Cc1ccc(S(=O)(=O)N2C[C@H]3N(C(=O)OC(C)C)N(C(=O)OC(C)C)C[C@H](OC(=O)NCc4ccccc4)[C@@]3(O)C2)cc1	-3.6%	4.5%	?
Cc1noc(C)c1CCC(=O)NC1CCCN(Cc2ccc(CC(C)C)cc2)C1 (stereo not given)	-17.3%	-3.7%	10µM*
O=C(c1ccccc1)C(CN1CCCCC1)c1ccccc1 (stereo not given)	?	-7.4%	2.82µM*
COc1cc(CCC(=O)OCC(=O)Nc2ccc(F)c(F)c2F)cc(OC)c1OC	-7.6%	14.2%	18.1%
CCOC(=O)N1CCC(NC(=S)Nc2ccc3nc(N4CCN(C)CC4)cc(C)c3c2)CC1	-8.1%	6.4%	?
Cc1ccccc1C(=O)NNC(=O)c1cccc(Br)c1	-2.3%	0.1%	13.9%
CN1CCN(CCCNC(=O)c2ccc3c(c2)N(Cc2ccc(F)cc2)CCS3)CC1	-26.6%	14.1%	5.62µM*
O=[N+]([O-])c1cc(C(F)(F)F)ccc1NCCc1c[nH]c2ccc(O)cc12	-11.8%	11.8%	0.0%
CC1CC(C)CN(c2ncnc3c2cnn3Cc2ccc(Cl)cc2)C1 (stereo not given)	0.2%	-5.6%	2µM*
COc1ccc(N(C(C)C(=O)N2CCC(Cc3ccccc3)CC2)S(C)(=O)=O)cc1 (stereo not given)	-22.2%	5.3%	?
COc1ccc(-n2cc(CNCCc3nc(C)cc(C)n3)c(-c3ccccc3Cl)n2)cc1	?	18.8%	10µM*
COc1ccc(S(=O)(=O)c2nnn(-c3ccc(C)c(Cl)c3)c2C)cc1	-8.0%	2.0%	?
CCOc1ccc(NC(=O)C2C(c3ccccc3)C2(Cl)Cl)cc1 (stereo not given)	-18.8%	16.7%	?
O=C(CN1CCN(Cc2ccccc2)CC1)Nc1ccccc1-c1ccccc1	-19.6%	15.5%	2µM*
SMILES	HEK293 tox	GLP1R ag	GLP-1R inv ag
CCc1ccc(OCC(=O)NCCN(C)C)c(Br)c1	8.7%	11.2%	10µM*
CCOc1ccc(C(C)NC(=O)c2cccs2)cc1OCC (stereo not given)	-1.3%	-1.6%	15.6%
COc1cccc(CNC(=O)CN(c2ccc(C(C)C)cc2)S(=O)(=O)c2c(C)n[nH]c2C)c1	-10.3%	0.4%	-29.3%
O=S(=O)(c1ccc(SCCO)nc1)N1CCOCC1	-3.3%	-6.8%	2.6%
O=C(NC1CC1)c1ccc2c(c1)N(Cc1ccccc1)CCS2	-1.9%	-0.9%	8.91µM*
Cc1c(-c2cccc(NC(=O)Nc3ccccc3)c2)nc2ncccn12	-0.1%	.	-3.7%
COc1ccc(Cl)cc1NC(=O)CN(C)C1CCCCC1	13.5%	11.4%	?
Cc1cccc(C2c3[nH]c4ccccc4c3CCN2C(=O)CN2CCOC2=O)n1 (stereo not given)	-11.5%	6.1%	-21.2%

Assay outcomes deposited in PubChem BioAssay by National Center for Advancing Translational Sciences (NCATS).
